Most compounds without a hit are left out; they make up all but 4.6% or so of the library.
TRb SRC2 PPI: qHTS for Inhibitors of the Interaction of Thyroid Hormone Receptor and Steroid Receptor Coregulator 2 | TRbeta-SRC2 peptide binding, fluorescence polarization; receptor liganded with 1 µM T3 | AID 1469, 2008 | Thyroid hormone receptor beta (Homo sapiens), P10828 | 0.065% of 280,000 active | Potency, µM (doses to about 106 µM), for the others: top-dose activity change, negative = inhibition, hits mostly inhibitors;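 also: potency is read from the fitted curve at half-maximal effect; plate controls were bound peptide for no effect and peptide without receptor for full effect; nearly all actives have a fitted effect of over 50% in size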
Target sequence (P10828 whole entry, looked up): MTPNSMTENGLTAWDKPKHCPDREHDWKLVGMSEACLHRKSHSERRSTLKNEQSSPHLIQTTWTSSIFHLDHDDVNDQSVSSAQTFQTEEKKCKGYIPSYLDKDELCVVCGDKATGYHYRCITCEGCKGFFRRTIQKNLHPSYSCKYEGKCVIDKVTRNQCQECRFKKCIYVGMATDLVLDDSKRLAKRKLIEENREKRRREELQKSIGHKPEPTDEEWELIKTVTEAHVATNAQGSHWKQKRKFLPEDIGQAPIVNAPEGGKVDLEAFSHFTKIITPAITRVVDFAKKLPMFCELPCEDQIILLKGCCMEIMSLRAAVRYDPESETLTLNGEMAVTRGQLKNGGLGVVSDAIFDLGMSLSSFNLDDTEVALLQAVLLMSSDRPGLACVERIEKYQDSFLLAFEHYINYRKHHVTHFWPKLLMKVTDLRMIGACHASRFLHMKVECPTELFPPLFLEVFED
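Compounds were added to 0.6 uM TRb ligand-binding domain and 20 nM Texas Red-labeled SRC2 peptide in Tris buffer containing 1 uM T3, incubated 5 hr at ambient temperature, then read by fluorescence polarization.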
PNC inhibitor: High Content Assay for Compounds that inhibit the Assembly of the Perinucleolar Compartment. activity change (PNC), negative = inhibition, % at 10 µM. 3.1% of 140,000 active. PC3M PTB-GFP, PNC prevalence imaging, 16 h; active compounds read low;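 active = readout at or below -70, meaning at least 70% loss of cells showing the perinucleolar compartment, a nuclear body marking cancer cells; inconclusive = readout between -30 and a set limit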;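 also: plate controls were DMSO wells for no effect and camptothecin positive control wells for full effect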
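Read-out is percentage of cells bearing a perinucleolar compartment, from automated 20x imaging of fixed, Hoechst-stained PC3M PTB-GFP cells. Cells were seeded 4 h, then exposed 16 h to compound (23 nl of library stock) in duplicate plates.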
Tau fluor cs: Counterscreen qHTS for Inhibitors of Tau Fibril Formation, Fluorescence Polarization. tau K18 P301L Alexa594 fluorescence, heparin fibrillization. Potency, µM (doses to about 57.7 µM), for the others: top-dose activity change, negative = decrease. 0.93% of 280,000 active; also: potency is read from the fitted curve at half-maximal effect; nearly all actives have a fitted effect of over 55% in size
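Human K18 P301L tau (15 uM unlabeled plus 0.24 uM Alexa 594-labeled, final) in 100 mM sodium acetate pH 7 was mixed with compound and 20 uM heparin and incubated 6 hr at 37 C.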
Tau FP inhib: qHTS for Inhibitors of Tau Fibril Formation, Fluorescence Polarization; Microtubule-associated protein tau (Homo sapiens), P10636; K18 P301L tau heparin fibrillization, Alexa594 FP, 6 h; Potency, µM (series often up to 57.7 µM), for inactives: top-dose activity, negative = inhibition, hits mostly inhibitors; 0.39% of 280,000 active; AID 1468, 2008; also: potency is read from the fitted curve at half-maximal effect; nearly all actives have a fitted effect of over 55% in size
Target sequence (P10636 561-689 P618L limits assumed): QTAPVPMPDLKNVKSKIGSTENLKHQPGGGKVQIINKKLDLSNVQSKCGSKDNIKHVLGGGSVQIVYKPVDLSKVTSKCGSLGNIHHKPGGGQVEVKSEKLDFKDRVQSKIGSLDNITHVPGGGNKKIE
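Heparin (20 uM) drove fibril formation of recombinant tau K18 P301L, 15 uM unlabeled with 0.24 uM Alexa 594 label, for 6 hr at 37 C in 100 mM sodium acetate pH 7. Fluorescence polarization (555/632 nm) read 1 hr after 30 uM ThT.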
Tau ThT inhib: qHTS for Inhibitors of Tau Fibril Formation, Thioflavin T Binding. Potency, µM (top dose mostly 57.4 µM), without a hit: at the top dose activity, negative = inhibition, usual class: inhibitors. 2.1% of 270,000 active. Microtubule-associated protein tau (Homo sapiens), P10636. recombinant tau K18 P301L (four-repeat tau fragment), heparin-induced fibrillization, ThT fluorescence; also: potency is read from the fitted curve at half-maximal effect; nearly all actives have a fitted effect of over 55% in size
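Recombinant human tau K18 fragment […] carrying P301L, 15 uM unlabeled plus 0.24 uM Alexa 594-labeled, was fibrillized with 20 uM heparin in 100 mM sodium acetate pH 7 for 6 hr at 37 C; 30 uM ThT fluorescence read after 1 hr.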
TexasRed fluor: Total Fluorescence Counterscreen for Inhibitors of the Interaction of Thyroid Hormone Receptor and Steroid Receptor Coregulator 2; TRb/SRC2 Texas Red total fluorescence interference; Potency, µM (series often up to 106 µM), for inactives: top-dose fluorescence change, negative = quenching; 0.29% of 280,000 active; AID 1479, 2009; active = well fitted curve in either direction with a large enough effect; inconclusive = small, poorly fitted or top-dose-only effect; also: potency is read from the fitted curve at half-maximal effect
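Flags fluorescent or light-absorbing compounds by total fluorescence, S + 2P, at 555 nm excitation and 632 nm emission. Mixture: 20 nM Texas Red SRC2 peptide, 0.6 uM human TRb LBD, 1 uM T3, 5% DMSO; compound exposure 5 h at ambient temperature.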
An asterisk follows results filed as active; u = inconclusive; x = no result shown; [ ] = another dose, or the depositor's remark. Unless noted, calls follow the shape of the dose curve; as a rule, active = well fitted curve in the direction sought with a large enough effect; inconclusive = small, poorly fitted or top-dose-only effect, or another doubt; inactive = no such curve, though single readings can be large; an effect the other way counts as inactive or inconclusive. Unless noted, % is scaled to controls: 0 for no effect and ±100 for the full control effect.

SMILES	TRb SRC2 PPI	PNC inhibitor	Tau fluor cs	Tau FP inhib	Tau ThT inhib	TexasRed fluor
Cc1ccc(NC(=O)c2cccs2)cc1NC(=O)c1cccnc1	-1%	x	7%	11%	2%	-1%
CC(C)=CCC/C(C)=C/Cc1c(O)ccc(C(=O)/C=C/c2ccc(O)cc2)c1O	2%	u	4.5µM*[quencher]	7.9µM*	20µM*	-4%
CCCn1c2ccccc2c2cnn(CC(=O)Nc3cc(C)c(Cl)cc3OC)c(=O)c21	-4%	x	-8%	2%	-3%	20µM*[quencher]
N#CC1=C2SCN(Cc3ccco3)CN2C(=O)CC1c1cccc2ccccc12 (stereo not given)	-3%	3	-18%	u	18µM*	2%
O=C(/C=C/c1ccccc1)CC(=O)c1ccccc1O	-3%	x	u	u	13µM*	-4%
CCc1cccc(C)c1Nc1c(-c2cccc(O)c2)nc2sccn12	-12%	x	18µM*[quencher]	15%	u	u
O=C1/C(=C\c2ccc(O)c(O)c2)Oc2c1ccc(O[C@@H]1O[C@H](CO)[C@@H](O)[C@H](O)[C@H]1O)c2O	7%	x	x	x	x	-20%
CN(C)c1ccc(-c2nc(-c3cccs3)c(-c3cccs3)[nH]2)cc1	-3%	x	10µM*[quencher]	-1%	u	-3%
COc1ccc2[nH]cc(CCNc3nc(-c4ccoc4)nc4ccccc34)c2c1	7%	x	32µM*[quencher]	u	u	-2%
O=C(N/C(=C/c1ccc(Cl)cc1)C(=O)N1CCCC1)c1ccccc1	5%	x	-3%	-4%	-3%	1%
Cc1ccc(-n2c(=O)cc(N3CCc4ccccc4C3)[nH]c2=O)cc1	-17%	36	5%	12%	-2%	1%
CCC1CN(C(=O)N2CCC(C(=O)NCCCc3ccccc3)CC2)c2ccccc2O1 (stereo not given)	0%	x	8.9µM*[quencher]	13%	-19%	-1%
O=C(c1ccccc1)c1ccc2nc(-c3ccco3)c(-c3ccco3)nc2c1	3%	x	u	u	14µM*	-17%
Oc1ccc(N=Nc2c(O)ccc3ccccc23)cc1	10%	u	11µM*[quencher]	u	2.5µM*	-1%
Cc1ccc(/C=C2\SC(=S)N(C(Cc3ccccc3)C(=O)O)C2=O)cc1 (stereo not given)	2%	u	0%	-1%	u	4%
COC1(OC)N=C(NC(=O)Nc2ccccc2)C2(C#N)C(c3ccccc3)C12C#N (stereo not given)	-2%	u	-25%	u	20µM*	2%
O=[N+]([O-])c1cc(S(=O)(=O)N2CCCC2)ccc1N/N=C/c1cccs1	9%	-13	-20%	5%	-15%	2%
CCOCCCNCc1cc(Cl)ccc1OCC	-4%	x	6%	2%	1%	-5%
c1ccc(Nc2nc(-c3ccncc3)cs2)cc1	-20%	221	2%	-2%	1%	2%
CN(C)c1ccc(C(=S)N2CCCCCC2)cc1	-7%	u	u	u	25µM*	1%
CC(C)c1ccc(-c2cc(C(=O)NN3CCN(C)CC3)c3ccccc3n2)cc1	8%	25	4%	-3%	15%	-2%
O=c1c(C(c2ccc(Cl)cc2)c2c(O)nc3n(c2=O)CCS3)c(O)nc2n1CCS2	-4%	x	8%	u	u	-3%
O=C(C1CCCO1)N1CCN(Cc2nc3ccccc3c(=O)[nH]2)CC1 (stereo not given)	-3%	-135*	15%	-3%	2%	-2%
COc1ccc(N2CCN(C(=O)c3cccc(Cn4cc(Cl)cn4)c3)CC2)cc1	-19%	-112*	-19%	-5%	u	1%
COc1ccc2cc(CNc3ccccc3)c(=O)n(CC(=O)Nc3ccc(C(C)=O)cc3)c2c1	2%	x	13µM*[quencher]	-8%	5%	-2%
SMILES	TRb SRC2 PPI	PNC inhibitor	Tau fluor cs	Tau FP inhib	Tau ThT inhib	TexasRed fluor
S=C(NNc1cccc(Cl)c1)NC1CCCCC1	0%	x	-28%	u	25µM*	1%
COc1ccccc1N1CCN(S(=O)(=O)c2ccc3[nH]c4c(c3c2)CCCC4)CC1	1%	x	u	8%	-2%	-15%
CC(=O)N(c1ccccc1C)C1CCCC1	-7%	25	0%	-2%	-5%	0%
COc1ccc(N(C(=O)Cc2cccs2)C(C(=O)NC2CCCCC2)c2cccn2C)cc1OC (stereo not given)	12%	-116*	0%	-5%	-9%	0%
O=C(N/N=C/c1ccc([N+](=O)[O-])o1)C(O)c1ccccc1 (stereo not given)	-1%	x	-7%	0%	x	3%
CN(C)c1nc(C=C(C#N)C#N)c(Cl)n1-c1ccc(F)cc1	1%	x	-29%	u	14µM*	-1%
Cc1cc(OCc2nnc(SCC(=O)OC3CCCCC3)o2)ccc1Cl	-1%	12	-3%	8%	-6%	-1%
CC(CNc1ccccc1O)C(=O)O (stereo not given)	-6%	23	u	u	28µM*	-9%
O=[N+]([O-])c1cc(S(=O)(=O)c2ccc(N3CCCCC3)c([N+](=O)[O-])c2)ccc1N1CCCCC1	4%	38	-14%	1%	1%	-3%
C=CCN(CC=C)S(=O)(=O)c1ncn[nH]1	3%	-28	-9%	0%	-10%	0%
COc1ccc(NC(=S)N2CCN(c3ccccn3)CC2)cc1OC	8%	-115*	-10%	-11%	-13%	-3%
Cn1ccc2c(OCC(=O)NCc3ccc(F)cc3)cccc2c1=O	3%	x	1%	-7%	0%	-2%
CCCC(C)NC(=O)c1ccc(F)cc1 (stereo not given)	-2%	-82*	13%	3%	11%	-7%
O=C(c1ccccc1)c1coc2c1C(=O)c1ccccc1C2=O	4%	x	u	-12%	13µM*	-1%
Cc1nc(-c2ccccc2)nc2sc(C(=O)c3ccc(F)cc3)c(N)c12	0%	x	u	u	u	-1%
O=c1c(-c2ccc(O)cc2)coc2cc(O)cc(O)c12	1%	x	u	-5%	u	-5%

Compound activity deposited in PubChem BioAssay by National Center for Advancing Translational Sciences (NCATS).
